High-throughput results: PubChem, Sanford-Burnham Center for Chemical Genomics
Peg3 promoter: Peg3 promoter activity inhibition; actives 1.7% (n = 360,000); HeLa PEG-Prom luciferase reporter, luminescence, overnight; inhibition, % at 20 µM;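 active = inhibition of at least 50% at 20 µM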
TWEAK Fn14 block: inhibitors of TWEAK-Fn14 interaction signaling; inhibition, % at 10 µM; TWEAK-stimulated Fn14 reporter cells, luciferase luminescence, 8 h; actives 2% (n = 360,000); in the data active = inhibition above about 50%
TROY NFkB inh: inhibitors of TROY-dependent NF-kB signaling; Q293 LMP1-TROYcd NF-kB luciferase reporter, 4 h; actives 0.98% (n = 360,000); inhibition, % at 10 µM; AID 1347056;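 active = compounds whose plate-normalised and pattern-corrected inhibition of the luciferase reporter signal at the single screening dose is 50% or more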
KKLEB cytotox: counter-screen for CF NF-kB inhibitors: cytotoxicity; KKLEB CF airway cells viability, ATPlite luminescence, overnight; hits give low values; cells stimulated with P. aeruginosa culture filtrate; activity change (cytotoxicity), % at 5 µM; actives 0.36% (n = 360,000); AID 602141;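 active = corrected activity change at or below -50% at 5 µM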
HIF-2a inh: inhibitors of HIF-2a; actives 0.72% (n = 360,000); 786-0 RCC cells HIF-2a reporter, luciferase luminescence, overnight; inhibition, % at 18.8 µM;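 active = inhibition of the luminescence signal of 40% or more relative to plate controls, in a single-dose primary screen at 18.75 µM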
CF NFkB inh: blocks PAF-induced NF-kB reporter in cystic fibrosis cells; KKLEB NF-kB-GFP reporter, GFP fluorescence overnight; inhibition, % at 5 µM; actives 0.86% (n = 360,000);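 active = at least 50% inhibition at 5 µM, scaled per plate between neutral and stimulator controls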;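 also: PAF is a Pseudomonas aeruginosa culture filtrate used as stimulus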
CF NFkB inh conf: CF NF-kB inhibition confirmation, single concentration | shares compounds with CF NFkB inh | KKLEB CF airway cells, PAF-induced NF-kB-GFP fluorescence, overnight | inhibition, % at 5 µM | actives 64% (n = 1,300); in the data active = inhibition above about 40%;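 also: stimulus PAF is a Pseudomonas aeruginosa filtrate and not platelet activating factor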
Each line names hits and unclear results; the compound was inactive in the other large screens (follow-up assays come after a bar, where shown). An excerpt weighted towards active compounds, which were near 4% of everything screened.

Cc1ccc(NC(=O)c2nc[nH]c2C(=O)NCCCNC(=O)c2[nH]cnc2C(=O)Nc2ccc(C)cc2)cc1	Peg3 promoter 83.8, CF NFkB inh 52.4 | CF NFkB inh conf 78.7
CC(C)N1CCc2c(sc(NC(=O)c3ccc(S(=O)(=O)N(C)CC4CCCO4)cc3)c2C(N)=O)C1 (centres undefined)	none
CCCCCCN1C[C@H](O)[C@@H](n2cc(C3CC3)nn2)C[C@@H]1c1ccc(C)cc1	none
FC(F)(F)c1nnc2c(Sc3ccccc3)nc3ccccc3n12	CF NFkB inh 78.6 | CF NFkB inh conf 84.2
COc1ccc(NC(=O)Cn2nnc(C(=O)Nc3ccc(F)c(Cl)c3)c2N)cc1	CF NFkB inh 60.6 | CF NFkB inh conf inactive
CS(=O)(=O)n1nc(OC(=O)c2cccc3ccccc23)cc1N	TWEAK Fn14 block 56.2, CF NFkB inh 65.7 | CF NFkB inh conf inactive
O=C(COC(=O)c1c2c(nc3ccccc13)CCN(Cc1ccccc1)C2)Nc1c(F)cccc1F	Peg3 promoter 50.3, CF NFkB inh 74.9 | CF NFkB inh conf 75.9
O=C(O)c1ccc(-n2ncc(Cl)c(Cl)c2=O)cc1	CF NFkB inh 74.3 | CF NFkB inh conf inactive
O=C(OCC(=O)N1CCCC1=O)c1nc(Cl)c(Cl)c(Cl)c1Cl	Peg3 promoter 82.1, TWEAK Fn14 block 90.8, TROY NFkB inh 55.9, CF NFkB inh 60.2 | CF NFkB inh conf inactive
CCn1c(=O)c2sccc2n2c(CCCC(=O)NCc3cccnc3)nnc12	none
CCCCn1nnnc1C(c1cc2ccccc2o1)N(CCN(C)C)Cc1ccccc1 (centres undefined)	none (no result: Peg3 promoter, KKLEB cytotox, CF NFkB inh)
COc1ccccc1C1C(C(C)=O)=C(O)C(=O)N1c1ccc(O)cc1 (centres undefined)	none
O=C(COC(=O)[C@@H]1CC(O)CN1S(=O)(=O)c1ccc2c(c1)OCCO2)Nc1cc(F)ccc1F (some centres undefined)	none
CC(=O)OC1CC2(C)C(C(C)=O)CCC2C2CCC3=CC(=O)CCC3(C)C12 (centres undefined)	none
Cc1ccc(NC(=O)c2ccccc2NS(=O)(=O)c2ccc(Cl)s2)cc1S(=O)(=O)N1CCOCC1	TWEAK Fn14 block 77.5, TROY NFkB inh 51.9, CF NFkB inh 56.8 | CF NFkB inh conf 79.7
O=C1N/C(=C/c2ccc(N3CCCC3)cc2)C(=O)N1c1ccccc1	none
CN(C)c1ncnc2[nH]ncc12	none
Clc1ccc(Cn2ncc3c(N4CCN(c5ccccc5)CC4)ncnc32)cc1	Peg3 promoter 91.8, TWEAK Fn14 block 101.7, TROY NFkB inh 81.2, CF NFkB inh 90.6 | CF NFkB inh conf 99.7
CN(CC(=O)Nc1cccc(C(F)(F)F)c1)C1=NS(=O)(=O)c2ccccc21	none
CCc1cc(C(=O)c2ccc(C)cc2)c(NC(=O)CCl)s1	none
FC(F)(F)c1ccccc1Cc1c(-c2ccco2)nc2ccc(Br)cn12	CF NFkB inh 62.5 | CF NFkB inh conf inactive
Fc1ccc(-n2cc(-c3ccccc3)c3c(N4CCOCC4)ncnc32)cc1	Peg3 promoter 54.3, CF NFkB inh 85.8 | CF NFkB inh conf 104.2
O=C(Nc1cc(-c2nc3ncccc3o2)ccc1Cl)c1ccc([N+](=O)[O-])o1	Peg3 promoter 88.0, CF NFkB inh 80.3 | CF NFkB inh conf inactive
O=C(Nc1nc2ccc(F)cc2s1)C1CCN(S(=O)(=O)c2cc([N+](=O)[O-])ccc2Cl)CC1	TWEAK Fn14 block 84.3, CF NFkB inh 78.8 | CF NFkB inh conf 72.3
C[C@@H]1C[C@H]2[C@@H]3CCC4=CC(=O)C=C[C@]4(C)[C@@]3(Cl)[C@@H](O)C[C@]2(C)[C@@]1(OC(=O)c1ccco1)C(=O)CCl	Peg3 promoter 67.8, CF NFkB inh 88.9 | CF NFkB inh conf inactive
CCC(=O)NC(c1ccc(C)cc1)c1cc(Cl)c2cccnc2c1O (centres undefined)	none
CC(=O)C1CCC2C3CCC4=CC(=O)C=CC4(C)C3C(=O)CC12C (centres undefined)	none
COc1ccccc1NC(=O)c1cc2c(CO)cnc(C)c2oc1=Nc1ccc(OC)c(OC)c1	Peg3 promoter 56.3, CF NFkB inh 85.6 | CF NFkB inh conf 85.5
CCOc1ccc(N(CC(=O)NC2CC3CCC2C3)S(=O)(=O)c2ccc(C)cc2)cc1 (centres undefined)	none
CC(=O)OCCN1c2ccccc2Sc2cnccc21	CF NFkB inh 65.1 | CF NFkB inh conf 66.5
COc1ccc(-c2cc3nc4n(c(=O)c3s2)CCCCC4)cc1	none
Cc1ccc(Cl)cc1-c1cc(C(=O)NCc2cc(C(F)(F)F)cc(C(F)(F)F)c2)[nH]n1	TWEAK Fn14 block 61.0, CF NFkB inh 58.6 | CF NFkB inh conf 62.9
Nc1c(Cl)c(Cl)nc(C(=O)OCC(=O)N2CCCC2=O)c1Cl	none
CC(C)C(=O)N1CCN(c2ccccc2NC(=O)c2ccco2)CC1	none
O=C(Nc1ccc(Oc2ccccc2)cc1)c1ccc2sc([C@H]3C[C@H](O)[C@@H](CO)O3)nc2c1	TWEAK Fn14 block 95.4, TROY NFkB inh 51.7, CF NFkB inh 53.5 | CF NFkB inh conf 45.7
CCOC(=O)[C@H]1[C@H]2COc3ccc(Cl)cc3[C@@H]2N2C(=O)[C@@H](C)NC(=O)[C@@]12C	none
O=C(NCCc1ccccc1)c1coc(=O)c(Br)c1	Peg3 promoter 106.8, TWEAK Fn14 block 78.3, CF NFkB inh 69.0 | CF NFkB inh conf 75.7
CN(C)c1ccc(/C=C2\CCCCC2=O)cc1	none
COc1cc(C2C(C#N)=C(N)N(c3cccnc3)C3=C2C(=O)CCC3)ccc1O (centres undefined)	none
O=C(CC12CC3CC(CC(C3)C1)C2)Nc1nncs1	CF NFkB inh 50.4 | CF NFkB inh conf 60.8
CCOC(=O)N1CCC(NC(=O)c2ccc3c(c2)N=C(C)c2c(C)ccc(C)c2S3)CC1	CF NFkB inh 57.3 | CF NFkB inh conf 57.6
CC(=O)c1ccc(Sc2nnnn2-c2ccccc2)c([N+](=O)[O-])c1	TWEAK Fn14 block 97.7, CF NFkB inh 76.3 | CF NFkB inh conf inactive
Cc1ccccc1NC(=O)c1nc(S(C)(=O)=O)ncc1Cl	Peg3 promoter 104.8, CF NFkB inh 79.1 | CF NFkB inh conf 54.7
O=C1c2ccccc2S(=O)N1c1cccc(F)c1 (centres undefined)	none
CC(C)n1cnc2c(Nc3cccc(Cl)c3)nc(NCCCO)nc21	none
O=C(Oc1ccccc1C(=O)Nc1ccccc1)c1ccccc1Br	CF NFkB inh 61.6 | CF NFkB inh conf inactive
CN(CC(=O)Nc1ccccc1Cl)C(=O)COC(=O)c1nc(Cl)c(Cl)c(Cl)c1Cl	Peg3 promoter 104.6, TWEAK Fn14 block 86.4, TROY NFkB inh 53.5, CF NFkB inh 87.0 | CF NFkB inh conf inactive
